Measurements as given in PubChem BioAssay AID1117319 (Southern Research Institute, 2015).
Where “and” joins values, the source holds several entries; their conditions need not be identical. Identical values can stand only once. The campaign covered roughly 260,000 compounds. About 1,500 (0.58%) were called active. Another 5% or so got no clear call; they are omitted.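 The calls were made as follows: active = inhibition above a set limit at one or more doses, reproduced on every date tested; inconclusive = results disagree between test dates, or hit never tested in dose response; inactive = the rest.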 These entries were drawn from the full list. Measured potencies and affinities stand elsewhere.

The molecules below were run against Virion infectivity factor (Human immunodeficiency virus type 1 group M subtype B (isolate BH10)) + Virion infectivity factor (Human immunodeficiency virus type 1 group M subtype B (isolate BRU/LAI)) + Virion infectivity factor (Human immunodeficiency virus type 1 group M subtype B (isolate PCV12)) + Virion infectivity factor (Human immunodeficiency virus type 1 group M subtype B (isolate HXB2)) + DNA dC->dU-editing enzyme APOBEC-3G (Homo sapiens) (UniProt P69720+P69721+P69722+P69723+Q9HC16) (assay: HIV-1 Vif–A3G interaction blockers – biochemical, TR-FRET, GST-Vif 1-94, biotin-A3G peptide, dose response retest, primary screen (AID 1117319;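 also: Vif residues 1-94 fused to GST binding biotinylated APOBEC3G peptide 110-148; 0% = full assay without inhibitor and 100% = GST in place of GST-Vif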)). Settings: TR-FRET GST-Vif / biotin-A3G peptide binding; active compounds read high.

inhibition, inactive:
CN(CCC#N)C(=O)CC(Cc1ccccc1)C1CCOC(C)(C)C1 (configuration not stated) 28.5%, CC(C)n1cnc2cc(NCc3ccccn3)ccc21 14.4%, CCn1cnc2cc(NCc3ccncc3)ccc21 18.7%, CCCn1cnc2cc(NCc3ccc(Br)cc3)ccc21 -8.23%, CCCn1cnc2cc(NCc3ccccc3O)ccc21 -2.34%, CCNC(=S)NCCN1CCCCC1 -5.58%, CC(=O)Nc1ccc(NC(=O)Cn2cc3c(n2)CCCC3)cc1 -2.34%, Cc1cc(C)cc(NC(=O)Cn2cc3c(n2)CCCCC3)c1 0.97%, Cc1cc(C)c2c(N)c(-c3nc4ccccc4[nH]3)sc2n1 1.28%, O=C1CSC(=S)N1c1ccccc1 -4.55%, CCN(CC)c1ccc(N2C(=O)CSC2=S)cc1 -8.43%, Cc1ccc(S(=O)(=O)Nc2cccc(C(=O)N3CCCC3)c2)cc1F 3.33%, CC(C)c1cc(=O)oc2c3c4c(cc12)CCCN4CCC3 13.8%, O=c1oc2c3c4c(cc2c(C(F)(F)F)c1CCN1CCOCC1)CCCN4CCC3 16.6%, N/C(=N\OC(=O)CN1C(=O)c2ccccc2C1=O)c1ccc(Cl)cc1 -10.1%, COc1ccc(N2CCN(C(=O)COC(=O)c3oc4ccc(OC)cc4c3C)CC2)cc1 1.73%, COc1ccc(NC(=O)C(NC(C)=O)C(=O)NCc2ccccc2)cc1 (configuration not stated) 2.8%, CC(=O)Nc1ccn(-c2ccccc2)n1 15.9%, O=C(Nc1ccn(-c2ccccc2)n1)c1ccc(Cl)cc1 -12.3%, COc1ccc(S(=O)(=O)N(CC(=O)NCc2ccco2)C2CCCCC2)cc1OC 24%, COC(=O)c1cc([N+](=O)[O-])c(C)c(C)n1 -2.89%, CCN1CCc2c(C#N)c(N3CCCCC3)nc(NCc3ccccc3)c2C1 25.2%, CCN1CCc2c(C#N)c(N3CCOCC3)nc(NCc3ccccc3)c2C1 13.6%, CCCc1c(C)[nH]c2ccccc2c1=O 6.62%, CC1=NN(c2ccc(Cl)c(C(=O)O)c2)C(=O)/C1=C\c1ccc(-c2ccc(C(=O)O)cc2)o1 1.61%, CC1=NN(c2ccc(C)cc2)C(=O)/C1=C\C=C\c1ccccc1 -3.38%, CC1=NN(c2cccc(C(=O)O)c2)C(=O)/C1=C\C=C/c1ccccc1 29.5%, CC1=NN(c2ccc(Cl)c(C(=O)O)c2)C(=O)C1 29.9%, O=C(CSc1nnc(CCCO)n1-c1ccccc1)Nc1nccs1 -0.69%, CCOc1cc(CNCCO)cc(Br)c1OCc1ccc(Cl)cc1 -0.39%, Nc1cc(=O)nc(SCC(=O)Nc2ccccc2Cl)n1-c1ccccc1 -1.2%, Cc1ncsc1CCSc1nc2ccccc2c(=O)n1C -1.02%, COc1cc(OC)cc(C(=O)Nc2cccnc2)c1 7.36%, COc1ccc(S(=O)CC(=O)Nc2ccccc2Cl)cc1 (configuration not stated) -2.59%, CCN(CC)c1ccc(C=Nc2ccccc2C)c(O)c1 -5.2%, CCN(CC)c1ccc(C=Nc2cc(C)cc(C)c2)c(O)c1 9.03%, CCN(CC)c1ccc(C=Nc2ccc(C#N)cc2)c(O)c1 -0.77%, CCN(CC)c1ccc(C=Nc2ccccc2)c(O)c1 29.3%, COc1nnc(-c2ccc(C)c(S(=O)(=O)NC(C)C)c2)c2ccccc12 -9.93%, COc1ccc(C2=NC(CO)(CO)CO2)cc1 -8.98%, O=C(Nc1ccc(S(=O)(=O)N2CCCC2)cc1)c1cc(=O)c2ccccc2o1 -4.62%, CN(C)CC(=O)N1c2ccccc2Sc2ccc(Cl)cc21 3.03%, COc1ccc(CCNC(=O)CN2CCOc3ccccc32)cc1OC 2.79%, O=C(CN1CCCc2ccccc21)NCCc1ccc(Cl)cc1 32.1%, NC1=CC(=O)C(=O)c2ccccc21 6.05%, O=C1C=C(Nc2ccccc2)c2ccccc2C1=O 2.25%, COc1cc(NC(=O)CS(=O)(=O)c2ccccc2)cc(OC)c1OC -4.34%, COc1cc(-c2nnc(NC(=O)CS(=O)(=O)c3ccc(C)cc3)o2)cc(OC)c1OC -0.69%, O=[N+]([O-])c1cccnc1N1CCN(c2ccc(F)cc2)CC1 -1.42%, COCCCC1CCN(Cc2cn[nH]c2-c2cc(OC)c(OC)c(OC)c2)CC1 -14.3%, COC(=O)c1ccc(COc2ccccc2/C=N/Nc2cccc(C(=O)O)c2)cc1 9.8%, O=C(O)c1cccc(N/N=C/c2ccc(OC(F)(F)F)cc2)c1 0.25%, CSc1ccc(/C=N/Nc2ccc(Cl)c(C(=O)O)c2)cc1 14.3%, O=C(O)c1cccc(N/N=C/c2ccc(-c3ccccc3)cc2)c1 6.67%, CN(C)S(=O)(=O)N1CCc2ccccc21 28.1%, Cc1cc(OCCn2cnc3ccccc3c2=O)ccc1[N+](=O)[O-] 3.47%, O=S(=O)(N=C1C=CC(=NS(=O)(=O)c2ccccc2)c2ccccc21)c1ccccc1 14.1%, CCc1ccc(S(=O)(=O)ON2C(=O)c3ccccc3C2=O)cc1 5.83%, CCc1ccc(S(=O)(=O)/N=C2\C=C(NS(=O)(=O)c3ccccc3)C(=O)c3ccccc32)cc1 16%, COc1ccc(S(=O)(=O)/N=C2/C=CC(=O)C(C)=C2C)cc1 9.79%, Cc1ccc(CNC(=O)CSc2nc(N3CCCCC3)nc(N3CCCCC3)n2)cc1 4.78%, COc1ccc(Nc2nc(OC)nc(N3CCOCC3)n2)cc1 -3.38%, CC1=C(C(=O)OC2CCCCC2)C(c2cccs2)n2c(nc3ccccc32)N1 (configuration not stated) -7.41%, CN1CCc2cc3c(c4c2[C@H]1[C@H](O)c1ccccc1-4)OCO3 9.65%, CN1CCc2ccccc2C1C1CCNCC1 (configuration not stated) 25.2%, CCN(CC)CCn1c2c(c(SCC(=O)NCc3ccccc3)nc1=O)CCCC2 6.08%, O=C(NCCCN1CCN(CCCNC(=O)c2cccc([N+](=O)[O-])c2)CC1)c1cccc([N+](=O)[O-])c1 1.34%, Cc1nn(C)cc1/C=N/NC(=S)Nc1ccccc1 0.96%, C/C(N)=C(/C#N)C(=O)CSc1n[nH]c(-c2ccccc2Br)n1 10.4% and -7.5%, CCOC(=O)c1ccccc1NC(=O)[C@@H]1CCCN1C(=O)OC(C)(C)C 3.12%, CCN1C(=O)c2ccc(C(=O)NCc3ccc4c(c3)OCO4)cc2C1=O -10.4%, Cc1cc(C(F)(F)F)n2ncc(C(=O)O)c2n1 -3.78%, Cc1cc(C(F)(F)F)n2nc(C)c(-c3ccc(Cl)cc3)c2n1 -0.47%, CC(C)(C)C1=NN=C2c3ccccc3C(=O)C21 (configuration not stated) 6.1%, COCOCCn1cc(CN2CCS(=O)(=O)N(Cc3ccc(-c4ccc(Cl)cc4)cc3)C(C)C2=O)nn1 (configuration not stated) 1.6%, Cc1cc(C(=O)CC#N)c(C)n1-c1c(C)n(C)n(-c2ccccc2)c1=O 3.73%, CCOC(=O)c1cc(C)n(-c2c(C)n(C)n(-c3ccccc3)c2=O)c1C 2.99%, Cc1onc(-c2ccccc2Cl)c1C(=O)O/N=C(\N)c1ccccc1 -3.35%, COc1ccc2c(=O)c3c(=O)n(Cc4ccco4)c(-c4ccccc4)nc3oc2c1 -5.44%, COc1ccc2c(=O)c3c(=O)n(Cc4ccco4)c(-c4ccc(C)cc4)nc3oc2c1 -32.5%, COc1ccc2c(=O)c3c(=O)n(Cc4ccco4)c(-c4ccco4)nc3oc2c1 6.47%, COc1ccc2c(=O)c3c(=O)n(Cc4ccco4)c(C(C)C)nc3oc2c1 -5.33%, O=C(O)CCS(=O)(=O)Cc1ccccc1Cl 3.96%, CC(C)OC(=O)C1C(=O)CC(C)(O)C(C(=O)OC(C)C)C1c1ccccc1 (configuration not stated) -5.49%, O=C(N/N=C/c1c[nH]c2ccccc12)c1ccc([N+](=O)[O-])cc1Cl 2.78%, CCCCC(=O)NC(=S)Nc1ccccc1N1CCCCC1 1.96%, Cc1nc(SCC(=O)c2ccc(F)c(F)c2)[nH]c(=O)c1Oc1ccc(F)cc1 -1.47%, Cc1cc(N2C(=O)C(O)=C(C(=O)c3ccco3)C2c2ccc(O)cc2)no1 (configuration not stated) -5.88%, COc1cc(C2C(C(=O)c3ccc(C)o3)=C(O)C(=O)N2c2cc(C)on2)cc(Br)c1O (configuration not stated) 19.3%, COC(=O)c1ccc(COc2nc(C)cc(C)c2C#N)o1 2.74%, CCN(CC)S(=O)(=O)c1ccc(N2CCOCC2)c(NC(=O)CCC2CCCCC2)c1 -9.59%, O=C(O)c1ccccc1C(=O)N1CCN(c2ccccc2)CC1 3.73%, O=C(c1ccccc1C(=O)N1CCN(c2ccccc2)CC1)N1CCN(c2ccccc2)CC1 3.97%, COc1ccc(N2CCN(C(=O)CSc3ccccc3)CC2)cc1 30.3%, O=C(CCSc1ccccc1)N1CCN(c2ccccc2)CC1 -3.65%, CCn1c(SCC(=O)N2CCN(c3ccccc3)CC2)nnc1-c1ccoc1C 7.37%, Cc1occc1-c1nnc(SCC(=O)N2CCN(c3ccc(F)cc3)CC2)n1C 8.11%
